Measurements published in PubChem BioAssay (NCI).
The panel holds about 83,000 compounds, 20% with a hit somewhere; the sample as a whole holds those more often.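 The test compound was applied at a single concentration to cells in 96-well plates for 48 hours, and percent growth was recorded.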 Unmarked numbers belong to inactive results. Activity calls are given as the source filed them. The calls were made as follows: active = growth percent below 10; inactive = the rest.

These molecules were tested on NCI-H522 lung (assay: NCI-60 one-dose screen, 48 h (100 = growth as untreated, 0 = no growth, -100 = all killed)). Conditions: 10 µM.

SMILES | growth
COc1ccc(/C=C/C(=O)c2ccc(NC(=O)CN3C(=O)NC(C)(c4ccccc4)C3=O)cc2)cc1 (centres undefined) | 86.8%
Cc1ccc(C(C)C)cc1NC(=O)c1ccccc1O | 20.6%
CC1(c2ccccc2)NC(=O)N(CC(=O)Nc2ccc(C(=O)/C=C/c3ccc(Br)cc3)cc2)C1=O (centres undefined) | 64.3%
C=C[C@@]12CN3CC[C@]1(O)[C@@](C(=O)OC)(CO2)c1[nH]c2ccccc2c1C3 | 22.3%
COc1ccc(/C=C/C(=O)c2ccc(S(=O)(=O)NCCNc3nc(Nc4ccc(F)cc4)nc(N(C)C)n3)cc2)cc1 | 57.3%
O=c1oc2ccccc2cc1-c1csc(N=Nc2c(O)[nH]c3ccc(Br)cc23)n1 | 67.4%
O=C(CSc1nnc(-c2c[nH]c3ccccc23)n1-c1ccccc1)Nc1ccc(C(=O)/C=C/c2ccccc2Cl)cc1 | 83.1%
O=C(NO)c1ccc(-c2nc3ccc4[nH]ncc4c3c3c2CCCC3)cc1 | -43% (active)
CS(=O)(=O)Nc1ccc(-c2ccc3c(c2)ncn3-c2ccc(NC(=O)Nc3ccc(Br)cc3)cc2)cc1 | -23.4% (active)
O=C(CS(=O)(=O)c1oc(-c2ccc(Cl)cc2)nc1S(=O)(=O)c1ccc(Cl)cc1)N1CCOCC1 | -14.8% (active)
COc1cc(-c2nc3cc(Cl)c(Cl)cc3[nH]2)ccc1OCc1nnc(-c2ccc(Br)cc2)o1 | 8.01% (active)
COc1cccc(C(N)=Nc2ccc(OCCCCCCn3cncn3)cc2)c1 | -2.45% (active)
COc1cc2c3c(n(CCCn4ccnc4)c(=O)c2cc1OC)-c1nc2c(cc1C3=O)OCO2 | 40.4%
Cc1ccc(/C=C/C(=O)c2ccc(NC(=O)CSc3nnc(-c4c[nH]c5ccccc45)n3-c3ccccc3)cc2)cc1 | 81.7%
O=C(CSc1nnc(-c2ccc3nc(-c4ccccc4)[nH]c3c2)o1)Nc1ccc(Br)cc1 | 61.2%
O=C(CNc1nc(-c2ccccc2)cs1)Nc1ccccc1 | -81.6% (active)
O=C(/C=C/Nc1ccc(F)cc1F)c1ccc2c(c1)Nc1ccccc1S2 | 75%

SMILES | growth
COc1cc(Cn2c(C(F)(F)F)cc3c(Cl)ncnc32)ccn1 | 56%
COc1ccc(-c2cc(C(=O)N=Nc3c(O)[nH]c4ccc(F)cc34)c3ccccc3n2)cc1 | 70.8%
O=C(Nc1ccccc1)Nc1nc2ccccc2s1 | 72.3%
O=C(CSc1nnc(-c2ccc3nc(-c4ccccc4)[nH]c3c2)o1)Nc1ccc(Cl)cc1 | 28.7%
CCOc1ccc(Nc2nc3ccccc3nc2Nc2ccc(OCC)cc2)cc1 | 55.9%
CNC(=O)c1cc(-c2ccc(NC(=O)Nc3ccc(C)cc3)cc2)nc2cccnc12 | 87.5%
Cc1ccc(C(=O)Nc2ccc(-n3c(C)nc4c(cnn4-c4ccccc4)c3=O)cc2)cc1 | 71.2%
COc1ccc(-c2cc(-c3cc(C(=O)c4ccccc4)n4ccc(C)cc34)nc(N)c2C#N)cc1 | 71.5%
C[C@H]1[C@H](C)CC[C@]2(COC(=O)CCC(=O)NCC#CCN3CCNCC3)CC[C@]3(C)C(=CC[C@@H]4[C@@]5(C)CCCNC(C)(C)[C@@H]5CC[C@]43C)[C@H]12 | 59%
O=c1[nH]c2ccc(Cl)cc2cc1CSc1ccc(Nc2nccc(-c3ccc(Cl)cc3)n2)cc1 | 33.3%
COc1ccc(-c2cc(C(=O)N=Nc3c(O)[nH]c4ccccc34)c3ccccc3n2)cc1 | 24.3%
COc1ccc(-c2nc(S(=O)(=O)c3ccc(C)cc3)c(S(=O)(=O)CC(=O)N(C)Cc3ccccc3)o2)cc1 | -1.9% (active)
COc1ccc(C(C)=C(c2ccc(OCCCN(C)C)cc2)c2ccc(OCCCN(C)C)cc2)cc1 | -92.7% (active)
COc1cc2c3c(n(CCCNCCO)c(=O)c2cc1OC)-c1nc2c(cc1C3=O)OCO2 | 2.99% (active)
c1ccc(C(=C(c2ccc(OCCN3CCCCC3)cc2)c2ccc(OCCN3CCCCC3)cc2)C2CCCC2)cc1 | -42.2% (active)
O=C(CSc1nnc(-c2c[nH]c3ccccc23)n1-c1ccccc1)Nc1ccc(C(=O)/C=C/c2ccc(Cl)cc2)cc1 | 76.8%
COc1cnc2c(c1)C(=O)c1c-2n(CCCNC(C)C)c(=O)c2cc(OC)c(OC)cc12 | 41.3%
